The source of these data is PubChem BioAssay (EPA / NIEHS).

Records with an inconclusive call do not appear. Calls of active or inactive are those of the source. Rule for the calls: active = hit-call score of the fitted dose curve at least 0.9, where 1 is the maximum; inconclusive = response in the unintended direction; inactive = score below 0.9.

Experiment [1] deals with rat Androgen Receptor (AR), Ar (gene 24208) (UniProt P15207). In words: NVS_NR_rAR: NovaScreen (NVS) Nuclear Receptor Binding Assay for rat Androgen Receptor (AR) (AID 2283366). The essentials:
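Actives from a duplicate single-concentration (25 uM) primary run went on to concentration series. Displacement of radioligand was counted by filtration and scintillation, 18 h post-dose, using prostate extracts from testosterone-pretreated rats, with DMSO as baseline.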

Experiment [2] deals with Estrogen receptor (Homo sapiens) (UniProt P03372). In words: OT_ER_ERaERa_1440: Odyssey Thera (OT) 24-hour HEK293T Protein-Complementation Assay for Estrogen Receptor-alpha/-alpha Homodimer (AID 2283349).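 Note: hits raise fluorescence above DMSO for agonists and antagonists alike.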 The essentials:
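Cells (HEK293T) carrying the fragment-tagged ERα LBD (aa 310-547) pair are treated with chemical for 24 hours. Nuclear and/or cytoplasmic fluorescence is then quantified on a laser scanning cytometer. Activity is scored as signal gain against DMSO.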

For experiment [3], the target named is Estrogen receptor (Homo sapiens) + Estrogen receptor beta (Homo sapiens) (UniProt P03372+Q92731). As to the kind of experiment: OT_ER_ERaERb_1440: Odyssey Thera (OT) 24-hour HEK293T Protein-Complementation Assay for Estrogen Receptor-alpha/-beta Homodimer (AID 2283356).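 Note: heteromer of ER alpha and ER beta binding domains; hits raise reporter fluorescence and both agonists and antagonists give an increase.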 The essentials: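 Stable HEK293T PCA line, ERα LBD 310-547 + ERβ LBD 263-489 fused to reporter fragments; 24 h treatment; fluorescence read by laser scanning cytometry; positive fitting direction relative to DMSO.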
Estrogen receptor (Homo sapiens) + Estrogen receptor beta (Homo sapiens), sequence (P03372 whole entry, looked up, the tested form may be a part): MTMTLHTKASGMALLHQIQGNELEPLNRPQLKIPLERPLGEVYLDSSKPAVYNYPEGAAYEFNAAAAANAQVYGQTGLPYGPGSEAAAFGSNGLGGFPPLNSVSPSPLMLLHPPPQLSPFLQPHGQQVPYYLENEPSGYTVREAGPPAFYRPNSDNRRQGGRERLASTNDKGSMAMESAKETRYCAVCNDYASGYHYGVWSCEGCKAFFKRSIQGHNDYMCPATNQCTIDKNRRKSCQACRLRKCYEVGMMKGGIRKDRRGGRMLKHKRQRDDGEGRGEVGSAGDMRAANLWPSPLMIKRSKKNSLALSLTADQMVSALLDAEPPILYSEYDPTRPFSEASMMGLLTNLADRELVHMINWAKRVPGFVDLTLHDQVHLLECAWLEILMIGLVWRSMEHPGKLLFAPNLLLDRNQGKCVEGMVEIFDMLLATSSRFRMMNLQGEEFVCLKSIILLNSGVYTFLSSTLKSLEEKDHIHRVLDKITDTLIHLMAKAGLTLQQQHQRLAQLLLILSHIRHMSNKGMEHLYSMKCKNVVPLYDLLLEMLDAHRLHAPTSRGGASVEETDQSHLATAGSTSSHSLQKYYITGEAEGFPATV
Estrogen receptor (Homo sapiens) + Estrogen receptor beta (Homo sapiens), sequence (Q92731 whole entry, looked up, the tested form may be a part): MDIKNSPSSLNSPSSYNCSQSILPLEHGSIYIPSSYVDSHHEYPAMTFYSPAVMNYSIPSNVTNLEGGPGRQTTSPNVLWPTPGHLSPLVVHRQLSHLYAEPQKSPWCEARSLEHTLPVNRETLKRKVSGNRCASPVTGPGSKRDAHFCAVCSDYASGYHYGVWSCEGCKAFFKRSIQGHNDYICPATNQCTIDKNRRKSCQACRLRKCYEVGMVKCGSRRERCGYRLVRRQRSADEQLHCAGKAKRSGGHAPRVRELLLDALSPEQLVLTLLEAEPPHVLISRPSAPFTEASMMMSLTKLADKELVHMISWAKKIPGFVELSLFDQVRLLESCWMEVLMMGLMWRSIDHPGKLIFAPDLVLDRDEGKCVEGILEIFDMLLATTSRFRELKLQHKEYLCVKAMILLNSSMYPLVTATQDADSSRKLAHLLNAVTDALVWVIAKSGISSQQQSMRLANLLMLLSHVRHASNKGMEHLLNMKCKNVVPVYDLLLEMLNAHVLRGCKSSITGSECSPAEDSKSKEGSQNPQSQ

Experiment [4] addresses Estrogen receptor beta (Homo sapiens) (UniProt Q92731). In words: OT_ER_ERbERb_0480: Odyssey Thera (OT) 8-hour HEK293T Protein-Complementation Assay for Estrogen Receptor-beta/-beta Homodimer (AID 2283357).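 Note: active means signal gain over DMSO baseline.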 The essentials:
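Homodimerization of ER-beta LBD measured by protein-fragment complementation in HEK293T; 8 h dosing; fixed, Draq5 counterstain; fluorescence intensity gain over DMSO baseline, positive fitting direction; laser scanning cytometry.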

For experiment [5], the target named is human Dopamine Transporter (DAT), SLC6A3 (gene 6531) (UniProt Q01959). As to the kind of experiment: NVS_TR_hDAT: NovaScreen (NVS) Transporter Assay for human Dopamine Transporter (DAT) (AID 2283374).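 Note: activity means loss of bound radioligand signal relative to DMSO.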 The essentials: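 hDAT membranes + tritiated/iodinated radioligand, competitive displacement; 1 h; filter scintillation readout. Single conc 25 uM (duplicate), then conc-response for actives. DMSO = negative control.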
human Dopamine Transporter (DAT), SLC6A3 (gene 6531), sequence (Q01959 whole entry, looked up): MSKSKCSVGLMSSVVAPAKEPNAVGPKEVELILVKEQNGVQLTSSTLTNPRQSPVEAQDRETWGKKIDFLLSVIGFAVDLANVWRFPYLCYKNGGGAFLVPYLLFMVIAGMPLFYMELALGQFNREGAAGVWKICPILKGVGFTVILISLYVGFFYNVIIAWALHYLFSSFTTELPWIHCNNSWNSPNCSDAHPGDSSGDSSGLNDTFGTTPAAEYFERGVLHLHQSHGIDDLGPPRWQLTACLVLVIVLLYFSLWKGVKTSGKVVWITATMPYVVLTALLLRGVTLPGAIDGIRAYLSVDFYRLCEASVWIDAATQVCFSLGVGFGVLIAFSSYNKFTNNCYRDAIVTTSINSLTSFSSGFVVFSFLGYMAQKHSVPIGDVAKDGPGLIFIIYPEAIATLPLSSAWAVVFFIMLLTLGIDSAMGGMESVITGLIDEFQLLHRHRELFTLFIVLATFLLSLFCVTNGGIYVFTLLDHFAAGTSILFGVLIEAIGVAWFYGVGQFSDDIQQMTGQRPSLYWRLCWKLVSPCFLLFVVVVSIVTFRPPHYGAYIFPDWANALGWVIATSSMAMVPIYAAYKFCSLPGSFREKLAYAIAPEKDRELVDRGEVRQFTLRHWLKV

Estrogen receptor beta (Homo sapiens), sequence (Q92731 whole entry, looked up, the tested form may be a part): as the sequence (Q92731 whole entry, looked up, the tested form may be a part) above
rat Androgen Receptor (AR), Ar (gene 24208), sequence (P15207 whole entry, looked up): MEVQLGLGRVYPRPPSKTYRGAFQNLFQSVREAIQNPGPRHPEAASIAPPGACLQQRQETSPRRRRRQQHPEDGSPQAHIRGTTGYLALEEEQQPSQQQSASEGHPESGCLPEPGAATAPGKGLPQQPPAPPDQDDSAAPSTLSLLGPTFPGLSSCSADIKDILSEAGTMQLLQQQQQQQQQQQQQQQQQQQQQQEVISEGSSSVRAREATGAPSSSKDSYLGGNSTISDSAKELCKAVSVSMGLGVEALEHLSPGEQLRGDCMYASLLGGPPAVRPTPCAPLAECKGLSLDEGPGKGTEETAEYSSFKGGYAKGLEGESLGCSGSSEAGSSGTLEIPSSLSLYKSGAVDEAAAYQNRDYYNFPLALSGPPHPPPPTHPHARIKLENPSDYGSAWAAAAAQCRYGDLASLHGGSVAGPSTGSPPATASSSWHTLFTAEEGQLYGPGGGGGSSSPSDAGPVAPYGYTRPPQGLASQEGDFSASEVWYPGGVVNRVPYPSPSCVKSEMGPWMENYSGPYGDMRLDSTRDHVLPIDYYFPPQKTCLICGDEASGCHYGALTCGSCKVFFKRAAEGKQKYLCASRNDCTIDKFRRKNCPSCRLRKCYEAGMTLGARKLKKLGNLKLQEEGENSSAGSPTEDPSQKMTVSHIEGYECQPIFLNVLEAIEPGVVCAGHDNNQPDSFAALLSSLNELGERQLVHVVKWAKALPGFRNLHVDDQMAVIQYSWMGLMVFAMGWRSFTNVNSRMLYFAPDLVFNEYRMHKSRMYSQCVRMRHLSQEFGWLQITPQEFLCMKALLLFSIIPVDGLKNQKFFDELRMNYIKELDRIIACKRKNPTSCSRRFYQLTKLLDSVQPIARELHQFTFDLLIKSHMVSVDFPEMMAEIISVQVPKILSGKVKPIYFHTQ
Estrogen receptor (Homo sapiens), sequence (P03372 whole entry, looked up, the tested form may be a part): as the sequence (P03372 whole entry, looked up, the tested form may be a part) above

On to `C#CC(O)CCC` (stereo not given), for which the call in experiment [1] was inactive.

Consider `CC(C)(C)c1cc(CCC(=O)OCC(COC(=O)CCc2cc(C(C)(C)C)c(O)c(C(C)(C)C)c2)(COC(=O)CCc2cc(C(C)(C)C)c(O)c(C(C)(C)C)c2)COC(=O)CCc2cc(C(C)(C)C)c(O)c(C(C)(C)C)c2)cc(C(C)(C)C)c1O`, for which the outcome in experiment [2], in experiment [3] and in experiment [4] was inactive. As for `CCn1c2ccccc2c2ccccc21`, the molecule was called inactive in experiment [5].
